Several values for one entry are separate records, joined by “and”; a condition that tells them apart may be missing. Identical values can stand only once. Results filed as inconclusive are left out. The source holds several records for some structures; these can differ, active in one and inactive in another. Activity calls are given as the source filed them. Rule for the calls, unless noted: active = hit-call score of the fitted dose curve at least 0.9, where 1 is the maximum; inactive = score below 0.9.
Key:
CD69, CD69 (gene 969) = test: BSK_LPS_CD69: BioMAP Diversity Plus: LPS Assay for CD69 Biomarker Activity (AID 2284303); conditions: primary human HUVEC with PBMC
How it was run: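 CD69 surface levels were read by ELISA after 24 h chemical treatment of an LPS-stimulated HUVEC plus PBMC co-culture; positive-direction fit against DMSO vehicle.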

[1] = IUF_NPC2a_radial_glia_migration_72hr: Leibniz Research Institute for Environmental Medicine (IUF) 72-hour Neural Progenitor Cell Migration Assay for Radial Glia Migration (NPC2a) (AID 2284299)
How it was run: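 Single 0.3 mm neurospheres were plated per well in N2 differentiation medium and exposed from the start of differentiation. After 72 hours, brightfield images were taken and radial glia migration from the sphere core edge was measured manually in four directions, averaged per well.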

[2] = IUF_NPC2b_neuronal_migration_120hr: Leibniz Research Institute for Environmental Medicine (IUF) 120-hour Neural Progenitor Cell Migration Assay for Neuron Migration (NPC2b) (AID 2284300)
How it was run: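 Read-out is mean distance from sphere edge to each TUBB3-positive neuron at 120 h, expressed relative to radial glia migration distance and to DMSO baseline. Single 0.3 mm human NPC spheres differentiated on laminin under continuous compound exposure.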

[3] = IUF_NPC3_neuronal_differentiation_120hr: Leibniz Research Institute for Environmental Medicine (IUF) 120-hour Neuronal Differentiation Assay (NPC3) (AID 2284301)
How it was run: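 Value is percent TUBB3-positive neurons among Hoechst-stained nuclei in the migration area, scored by trained CNN after 120 h differentiation. Primary hNPC spheres on poly-D-lysine/laminin, N2 medium, continuous dosing from day 0, half-refeed day 3; DMSO reference.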

[4] = IUF_NPC4_neurite_length_120hr: Leibniz Research Institute for Environmental Medicine (IUF) 120-hour Neuronal Morphology Assay for Neurite Length (NPC4) (AID 2284302)
How it was run: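 Neurite length, the mean in um across TUBB3-stained neurons, is derived by skeletonization of high-content images after 120 h differentiation. Compound exposure, 7 concentrations plus solvent control, ran from plating of hNPC spheres on poly-D-lysine/laminin, with medium half-replaced on day 3.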

[5] = IUF_NPC4_neurite_area_120hr: Leibniz Research Institute for Environmental Medicine (IUF) 120-hour Neuronal Morphology Assay for Neurite Area (NPC4) (AID 2284305; active = hit-call score of the fitted dose curve at least 0.9, where 1 is the maximum)
How it was run: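 Neurite area (pixels, nuclei excluded) of TUBB3-positive neurons from hNPC spheres differentiating 5 days under continuous exposure at 37 C, 5% CO2. High-content imaging; loss of signal versus DMSO control across 7 concentrations.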

[6] = IUF_NPC2-5_cytotoxicity_72hr: Cytotoxicity Assessment at 72 hours in the Leibniz Research Institute for Environmental Medicine (IUF) Neural Progenitor Cell Migration and Differentiation Assay for Cytotoxicity (NPC2-5) (AID 2284306; active = hit-call score of the fitted dose curve at least 0.9, where 1 is the maximum;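 note: LDH release into supernatant measured by resorufin fluorescence marking membrane damage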)
How it was run: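 Membrane-integrity cytotoxicity at 72 h, read as LDH-driven resorufin fluorescence in supernatant. hNPC spheres from fetal cortex differentiate on coated plates in N2 medium, 37C, 5% CO2; seven serial compound concentrations plus solvent control (DMSO ≤0.1%).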

[7] = IUF_NPC2-5_cytotoxicity_120hr: Cytotoxicity Assessment at 120 hours in the Leibniz Research Institute for Environmental Medicine (IUF) Neural Progenitor Cell Migration and Differentiation Assay (NPC2-5) (AID 2284307; active = hit-call score of the fitted dose curve at least 0.9, where 1 is the maximum)
How it was run: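 Sphere plating starts differentiation and exposure together at day 0. Compound solution is half-replaced on day 3. At 120 h, medium supernatant is taken for an LDH membrane-integrity read based on resazurin reduction to resorufin fluorescence.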

[8] = IUF_NPC2-5_cell_number_120hr: Cell Number Assessment at 120 hours in the Leibniz Research Institute for Environmental Medicine (IUF) Neural Progenitor Cell Migration and Differentiation Assay (NPC2-5) (AID 2284308);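 note: count of Hoechst-stained nuclei in migration zone around plated human neural progenitor spheres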
How it was run: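 hNPC spheres, one per well, PDL/laminin, N2 medium, 37C, 5% CO2. Dosing day 0 → half-medium change with fresh compound day 3 → fix 120 h. Readout: Hoechst+ nuclei count, migration area; 7 concentrations plus solvent control.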

[9] = IUF_NPC2-5_viability_120hr: Viability Assessment at 120 hours in the Leibniz Research Institute for Environmental Medicine (IUF) Neural Progenitor Cell Migration and Differentiation Assay (NPC2-5) (AID 2284312)
How it was run: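 Alamar blue resorufin fluorescence read after 5 days of differentiation, with compound present from day 0 and replenished at day 3. Primary hNPC spheres on laminin-coated plates, 37C; seven concentrations plus solvent control, fitted against DMSO.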

[10] = CCTE_Mundy_HCI_iCellGluta_NOG_NeuriteLength: CCTE's Neurite Outgrowth Assay in iCellGluta cells for Neurite Length, Mundy Lab (AID 2284318; active = hit-call score of the fitted dose curve at least 0.9, where 1 is the maximum)
How it was run: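 Automated high-content imaging of betaIII-tubulin (Alexa Fluor-488) and Hoechst-stained cells gave neurite length, normalized to the DMSO baseline.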

[11] = CCTE_Deisenroth_DEVTOX-GLR_legacy_CellCount: (Legacy) Viability Assessment in CCTE's DevTox GLR-Endo Assay, Deisenroth Lab (AID 2284331); conditions: actives raise or lower the signal
How it was run: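 Seed RUES2-GLR 24 h; differentiate 48 h, dosing at 0 and 24 h; fix, stain nuclei; image 5 fields/well; count nuclei. Conc. 1 nM - 200 uM, single technical replicate, n=4 experiments; bidirectional fit vs 0.2% DMSO.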

[12] = TAMU_PeakParms_SingleDonor1434_Asystole: Texas A&M University (TAMU) 1.5-hr Human Induced Pluripotent Stem Cell (iPSC)-derived Cardiomyocytes Calcium (Ca+2) Flux Assay for Cardiotoxicity: Asystole (quiescence of beating) (AID 2284328; active = hit-call score of the fitted dose curve at least 0.9, where 1 is the maximum)
How it was run: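 Average Ca2+-flux peak frequency (beats/s) was recorded in single-donor iPSC-derived cardiomyocytes after 90 min exposure (0.2–100 uM final, 0.5% DMSO). Asystole POD set as EC95 against DMSO, no preprocessing.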

TTR (gene 7276) = test: CCTE_GLTED_hTTR_0.5uM: CCTE's human Transthyretin (hTTR) Inhibition Assay, with 0.5uM TTR, Great Lakes Toxicology and Ecology Division (GLTED) Lab (AID 2284320)
How it was run: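 Probe (ANSA) displacement from 0.5 uM human transthyretin was followed by fluorescence (ex 380, em 475) after a 2 h incubation with chemical. Activity was scored as signal loss and fitted positively relative to DMSO.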

[13] = CCTE_Deisenroth_5AR_NBTE_donor: CCTE's 5alpha-reductase NanoBRET Target Engagement Assay […], Deisenroth Lab (AID 2284319); conditions: actives raise or lower the signal
How it was run: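 In this secondary endpoint, donor luminescence from SRD5A2-NanoLuc in transfected HEK293T flags artifacts. Test chemical (10 nM - 29.9 uM) is present five hours, tracer the last two; mock-tracer wells run plate-matched; data fitted bidirectionally against DMSO.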

[14] = CCTE_Deisenroth_5AR_NBTE_acceptor: CCTE's 5alpha-reductase NanoBRET Target Engagement Assay - Autofluorescence Screen, Deisenroth Lab (AID 2284321); conditions: actives raise or lower the signal;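 note: compound fluorescence in the acceptor channel under 460 nm excitation flags autofluorescence artifacts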
How it was run: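 Acceptor fluorescence intensity was read as an artifact-detection endpoint. Test chemicals at an assumed nominal 100 uM were excited at 460 nm across three independent runs. Activity was fitted bidirectionally against DMSO.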

SRD5A2 (gene 6716) = test: CCTE_Deisenroth_5AR_NBTE_ratio: CCTE's 5alpha-reductase NanoBRET Target Engagement Assay - Ratio, Deisenroth Lab (AID 2284322); conditions: actives raise or lower the signal
How it was run: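 HEK293T cells transiently expressing an SRD5A2-NanoLuc fusion (20 h post-transfection) were exposed to test chemical (10 nM - 29.9 uM, 8 points) for 3 h, then testosterone tracer for a further 2 h. Acceptor/donor BRET ratio was fitted bidirectionally against DMSO baseline.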

IYD (gene 389434) = test: CCTE_GLTED_hIYD: CCTE's human Iodotyrosine Deiodinase (xIYD) Inhibition Assay, Great Lakes Toxicology and Ecology Division (GLTED) Lab (AID 2284317; active = hit-call score of the fitted dose curve at least 0.9, where 1 is the maximum;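 note: cell-free human IYD enzyme made in baculovirus insect cells; iodide freed from monoiodotyrosine measured by cerium arsenite color change at 420 nm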)
How it was run: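 Deiodination of MIT by insect-cell-produced human IYD is measured after a 3 h incubation with test chemical. Free iodide passes through a Dowex column and accelerates Sandell-Kolthoff Ce4+ reduction, read at 420 nm; run in triplicate.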

[15] = system: Brachyury (BRA) Protein Expression, Deisenroth Lab, TBXT (gene 6862); test: CCTE_Deisenroth_DEVTOX-GLR_legacy_Bra: (Legacy) CCTE's DevTox GLR-Endo Assay Evaluation of Brachyury (BRA) Protein Expression, Deisenroth Lab (AID 2284329)
How it was run: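 Percent Bra-positive cells, scored by high-content imaging against a threshold of 5x BMAD over the undifferentiated control median, with the 0.2% DMSO median subtracted. RUES2-GLR cultures were dosed twice at 24 h intervals across a 48 h differentiation, at 1 nM–200 uM in ten steps, with n=4 replicates.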

[16] = IUF_NPC5_oligodendrocyte_differentiation_120hr: Leibniz Research Institute for Environmental Medicine (IUF) 120-hour Oligodendrocyte Differentiation Assay (NPC5) (AID 2284304; active = hit-call score of the fitted dose curve at least 0.9, where 1 is the maximum;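 note: primary human fetal neural progenitor spheres plated to migrate and differentiate; share of O4-positive cells among Hoechst nuclei found by CNN image analysis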)
How it was run: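 Oligodendrocyte differentiation was scored after 120 h as the O4-positive share of Hoechst-stained nuclei across the neurosphere migration area, using a trained convolutional neural network on high-content fluorescence images. Human fetal neural progenitor spheres were dosed from day 0, normalised to DMSO.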

C=C(F)C(=O)OC(C(F)(F)F)C(F)(F)F
outcome (CD69, CD69 (gene 969)): inactive

CC(C)Cc1ccc(C(C)C(=O)O)cc1 (stereo not drawn)
outcome [1]: inactive | outcome [2]: inactive | outcome [3]: inactive | outcome [4]: inactive | outcome [5]: inactive | outcome [6]: inactive | outcome [7]: inactive | outcome [8]: inactive | outcome [9]: inactive | AC50 [10]: 15 µM (active) | outcome [11]: inactive

c1ccc2scnc2c1
outcome [1]: inactive | outcome [2]: inactive | outcome [3]: inactive | outcome [4]: inactive | outcome [5]: inactive | outcome [6]: inactive | outcome [7]: inactive | outcome [8]: inactive | outcome [9]: inactive | outcome [10]: inactive

c1ccc(OCCOc2ccccc2)cc1
outcome (CD69, CD69 (gene 969)): inactive

N#CCCNCCC#N
outcome [10]: inactive | outcome [12]: inactive

O=S(=O)(O)C(F)(F)C(F)(F)OC(F)(F)C(F)(F)F
outcome (CD69, CD69 (gene 969)): inactive | AC50 (TTR (gene 7276)): 2.14 µM (active)

O=C(c1ccc(OCCN2CCCCC2)cc1)c1c(-c2ccc(O)cc2)sc2cc(O)ccc12
AC50 [13]: 50 µM (active) | AC50 [14]: 50 µM (active) | AC50 (SRD5A2 (gene 6716)): 19.1 µM (active)

CC(C)(CO)CO
outcome (CD69, CD69 (gene 969)): inactive

CC/C(=C(\c1ccccc1)c1ccc(OCCN(C)C)cc1)c1ccccc1
AC50 (IYD (gene 389434)): 55.8 µM (active) and 31.5 µM (active) | AC50 [13]: 67.4 µM (active) | AC50 [14]: 64 µM (active) | AC50 (SRD5A2 (gene 6716)): 76.6 µM (active) | outcome [12]: inactive

C=C(C)C(=O)OCCC(F)(F)C(F)(F)C(F)(F)C(F)(F)C(F)(F)C(F)(F)C(F)(F)C(F)(F)F
outcome (CD69, CD69 (gene 969)): inactive

O=S(=O)(O)c1cc(S(=O)(=O)O)c2c(N=Nc3ccccc3)c(O)ccc2c1
outcome [13]: inactive | outcome [14]: inactive | AC50 (SRD5A2 (gene 6716)): 10.9 µM (active)

CC(=O)C1=C(C)[C@@H]2C[C@@]3(C1)[C@H](C)CC[C@H]3C2(C)C
outcome [13]: inactive | outcome [14]: inactive | outcome (SRD5A2 (gene 6716)): inactive

CCCO[Si](OCCC)(OCCC)OCCC
outcome (CD69, CD69 (gene 969)): inactive | outcome [13]: inactive | outcome [14]: inactive | outcome (SRD5A2 (gene 6716)): inactive

CCCCCCCCCCCCN1CCOCC1
AC50 (IYD (gene 389434)): 51 µM (active) | outcome [13]: inactive | outcome [14]: inactive | outcome (SRD5A2 (gene 6716)): inactive

CCn1cc(C(=O)O)c(=O)c2ccc(C)nc21
outcome (CD69, CD69 (gene 969)): inactive

CCCCCCCCOC(=O)c1ccc(O)cc1
AC50 (IYD (gene 389434)): 39.6 µM (active)

CCCCN(CCO)CCO
outcome (CD69, CD69 (gene 969)): inactive

CC(=O)c1ccc(C)cc1
outcome (CD69, CD69 (gene 969)): inactive

O=C(O)c1ccccc1O
outcome [15]: inactive | outcome [11]: inactive

N[C@@H](CCC(=O)O)C(=O)O
outcome [1]: inactive | outcome [2]: inactive | outcome [3]: inactive | outcome [4]: inactive | outcome [16]: inactive | outcome [5]: inactive | outcome [7]: inactive | outcome [8]: inactive | outcome [9]: inactive | outcome [10]: inactive

CCCCCCCCCCCCOCCOS(=O)(=O)O
AC50 (IYD (gene 389434)): 76.7 µM (active) | AC50 [13]: 79 µM (active) | AC50 [14]: 78.4 µM (active) | AC50 (SRD5A2 (gene 6716)): 79.1 µM (active)

O=C1OC2(c3ccc(O)cc3Oc3cc(O)ccc32)c2ccccc21
outcome (IYD (gene 389434)): inactive | AC50 [13]: 3.88 µM (active) | outcome [14]: inactive | AC50 (SRD5A2 (gene 6716)): 10.3 µM (active)

CCCCC(CC)COC(=O)COc1ccc(Cl)cc1C (stereo not drawn)
outcome [1]: inactive | outcome [2]: inactive | outcome [3]: inactive | outcome [4]: inactive | outcome [5]: inactive | outcome [6]: inactive | outcome [7]: inactive | outcome [8]: inactive | outcome [9]: inactive | AC50 [10]: 33.4 µM (active)

CNC(=C[N+](=O)[O-])NCCSCc1ccc(CN(C)C)o1
outcome [12]: inactive

O=C(O)C(F)(F)C(F)(F)C(F)(F)C(F)(F)C(F)(F)C(F)(F)C(F)(F)C(F)F
outcome (CD69, CD69 (gene 969)): inactive | AC50 (TTR (gene 7276)): 0.53 µM (active)

OCC(F)(OC(F)(F)C(F)(OC(F)(F)C(F)(F)C(F)(F)F)C(F)(F)F)C(F)(F)F (stereo not drawn)
AC50 (CD69, CD69 (gene 969)): 4.81 µM (active) | outcome (CD69, CD69 (gene 969)): inactive

CC(C)CCCC(C)(C)O
outcome (CD69, CD69 (gene 969)): inactive

O=C(O)C(F)(F)OC(F)(F)C(F)(F)OC(F)(F)C(F)(F)C(F)(F)C(F)(F)F
AC50 (CD69, CD69 (gene 969)): 36 µM (active) and 32.4 µM (active) | AC50 (TTR (gene 7276)): 0.712 µM (active)

Source: PubChem BioAssay (EPA / NIEHS)
